# Source: PubChem BioAssay AID1159580 (chemical genetic matrix, 2015)
# In all, about 5,500 compounds went through this assay and about 2,000 (36%) were called active. Another 18% or so got no clear call; they are omitted. No stated cut-off is given here; in the data, active means normalized growth mostly below about 0.91 (no sharp cut-off); inconclusive means no clear call, values can overlap the other calls; inactive means mostly above about 0.92. The list shows a part of the results.
# Experiment: chemical genetic growth profiling, strain panel (AID 1159580);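 further: tested at 20 µM; growth read once vehicle control cultures reached saturation at 30 °C; 1 = growth at the plate median or of vehicle wells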
# Conditions: growth OD
structure (smiles),measurement,setting,value
COc1ccc(C(=O)c2ccccc2O)c(O)c1,normalized growth,"S. cerevisiae deletion strains, locus YJR066W, strain TOR1, stronger effect = lower value",0.901 (inactive)
same,normalized growth,"S. cerevisiae deletion strains, locus YKL009W, strain mrt4, stronger effect = lower value",0.895 (inactive)
same,normalized growth,"S. cerevisiae deletion strains, locus YKL068W, stronger effect = lower value",0.944 (inactive)
same,normalized growth,"S. cerevisiae deletion strains, locus YKL085W, strain MDH1 (second series), stronger effect = lower value",0.905 (active)
same,normalized growth,"S. cerevisiae deletion strains, locus YKL085W, strain MDH1, stronger effect = lower value",0.905 (active)
same,normalized growth,"S. cerevisiae deletion strains, locus YKL160W, strain elf1, stronger effect = lower value",0.896 (active)
same,normalized growth,"S. cerevisiae deletion strains, locus YKL190W, strain CNB1, stronger effect = lower value",0.963 (inactive)
same,normalized growth,"S. cerevisiae deletion strains, locus YKR001C, strain vps1, stronger effect = lower value",0.71 (active)
same,normalized growth,"S. cerevisiae deletion strains, locus YKR026C, strain gcn3, stronger effect = lower value",0.894 (active)
same,normalized growth,"S. cerevisiae deletion strains, locus YKR091W, strain srl3, stronger effect = lower value",0.901 (active)
same,normalized growth,"S. cerevisiae deletion strains, locus YLL001W, strain dnm1, stronger effect = lower value",0.92 (inactive)
same,normalized growth,"S. cerevisiae deletion strains, locus YLL026W, stronger effect = lower value",0.88 (active)
same,normalized growth,"S. cerevisiae deletion strains, locus YLL041C, strain sdh2, stronger effect = lower value",0.885 (active)
same,normalized growth,"S. cerevisiae deletion strains, locus YLR027C, strain aat2, stronger effect = lower value",0.875 (active)
same,normalized growth,"S. cerevisiae deletion strains, locus YLR039C, strain RIC1, stronger effect = lower value",0.63 (active)
same,normalized growth,"S. cerevisiae deletion strains, locus YLR058C, strain SHM2, stronger effect = lower value",0.919 (inactive)
same,normalized growth,"S. cerevisiae deletion strains, locus YLR102C, strain apc9, stronger effect = lower value",0.948 (inactive)
same,normalized growth,"S. cerevisiae deletion strains, locus YLR113W, strain HOG1, stronger effect = lower value",0.907 (inactive)
same,normalized growth,"S. cerevisiae deletion strains, locus YLR221C, strain rsa3, stronger effect = lower value",0.891 (active)
same,normalized growth,"S. cerevisiae deletion strains, locus YLR258W, strain gsy2, stronger effect = lower value",0.869 (active)
same,normalized growth,"S. cerevisiae deletion strains, locus YLR262C, strain YPT6 (second series), stronger effect = lower value",0.46 (active)
same,normalized growth,"S. cerevisiae deletion strains, locus YLR262C, strain YPT6, stronger effect = lower value",0.562 (active)
same,normalized growth,"S. cerevisiae deletion strains, locus YLR268W, strain sec22, stronger effect = lower value",0.938 (inactive)
same,normalized growth,"S. cerevisiae deletion strains, locus YLR320W, strain mms22, stronger effect = lower value",0.717 (active)
same,normalized growth,"S. cerevisiae deletion strains, locus YLR330W, strain CHS5, stronger effect = lower value",0.923 (inactive)
same,normalized growth,"S. cerevisiae deletion strains, locus YLR342W, strain FKS1 (second series), stronger effect = lower value",0.838 (inactive)
same,normalized growth,"S. cerevisiae deletion strains, locus YLR342W, strain FKS1, stronger effect = lower value",0.872 (active)
same,normalized growth,"S. cerevisiae deletion strains, locus YLR357W, strain rsc2, stronger effect = lower value",0.986 (inactive)
same,normalized growth,"S. cerevisiae deletion strains, locus YLR370C, strain arc18, stronger effect = lower value",0.841 (active)
same,normalized growth,"S. cerevisiae deletion strains, locus YLR371W, strain rom2, stronger effect = lower value",0.91 (inactive)
same,normalized growth,"S. cerevisiae deletion strains, locus YLR384C, strain iki3, stronger effect = lower value",0.89 (active)
same,normalized growth,"S. cerevisiae deletion strains, locus YLR418C, strain cdc73, stronger effect = lower value",0.821 (active)
same,normalized growth,"S. cerevisiae deletion strains, locus YML016C, strain PPZ1, stronger effect = lower value",0.93 (inactive)
same,normalized growth,"S. cerevisiae deletion strains, locus YML032C, strain rad52, stronger effect = lower value",0.923 (inactive)
same,normalized growth,"S. cerevisiae deletion strains, locus YML120C, strain ndi1, stronger effect = lower value",0.878 (active)
same,normalized growth,"S. cerevisiae deletion strains, locus YML124C, strain tub3, stronger effect = lower value",0.925 (active)
same,normalized growth,"S. cerevisiae deletion strains, locus YMR058W, strain fet3, stronger effect = lower value",0.824 (active)
same,normalized growth,"S. cerevisiae deletion strains, locus YMR078C, strain ctf18, stronger effect = lower value",0.913 (inactive)
same,normalized growth,"S. cerevisiae deletion strains, locus YMR125W, strain sto1, stronger effect = lower value",0.915 (inactive)
same,normalized growth,"S. cerevisiae deletion strains, locus YMR129W, stronger effect = lower value",0.888 (active)
same,normalized growth,"S. cerevisiae deletion strains, locus YMR205C, strain PFK2, stronger effect = lower value",0.803 (active)
same,normalized growth,"S. cerevisiae deletion strains, locus YMR223W, strain ubp8, stronger effect = lower value",0.873 (active)
same,normalized growth,"S. cerevisiae deletion strains, locus YMR231W, strain pep5, stronger effect = lower value",0.895 (active)
same,normalized growth,"S. cerevisiae deletion strains, locus YMR263W, strain SAP30, stronger effect = lower value",0.903 (inactive)
same,normalized growth,"S. cerevisiae deletion strains, locus YMR307W, strain GAS1, stronger effect = lower value",0.852 (inactive)
same,normalized growth,"S. cerevisiae deletion strains, locus YNL067W, strain RPL9B, stronger effect = lower value",0.892 (inactive)
same,normalized growth,"S. cerevisiae deletion strains, locus YNL071W, strain lat1, stronger effect = lower value",0.75 (active)
same,normalized growth,"S. cerevisiae deletion strains, locus YNL128W, strain TEP1, stronger effect = lower value",0.948 (inactive)
same,normalized growth,"S. cerevisiae deletion strains, locus YNL183C, strain NPR1, stronger effect = lower value",0.908 (inactive)
same,normalized growth,"S. cerevisiae deletion strains, locus YNL209W, strain ssb2, stronger effect = lower value",0.913 (active)
same,normalized growth,"S. cerevisiae deletion strains, locus YNL233W, strain BNI4, stronger effect = lower value",0.869 (active)
same,normalized growth,"S. cerevisiae deletion strains, locus YNL248C, strain rpa49, stronger effect = lower value",0.858 (active)
same,normalized growth,"S. cerevisiae deletion strains, locus YNL250W, strain rad50, stronger effect = lower value",0.951 (inactive)
same,normalized growth,"S. cerevisiae deletion strains, locus YNL271C, strain bni1, stronger effect = lower value",0.91 (active)
same,normalized growth,"S. cerevisiae deletion strains, locus YNL298W, strain CLA4, stronger effect = lower value",0.899 (active)
same,normalized growth,"S. cerevisiae deletion strains, locus YNL307C, strain MCK1, stronger effect = lower value",0.874 (active)
same,normalized growth,"S. cerevisiae deletion strains, locus YNL322C, strain KRE1 (second series), stronger effect = lower value",0.888 (active)
same,normalized growth,"S. cerevisiae deletion strains, locus YNL322C, strain KRE1, stronger effect = lower value",0.983 (inactive)
same,normalized growth,"S. cerevisiae deletion strains, locus YNR049C, strain mso1, stronger effect = lower value",0.889 (active)
same,normalized growth,"S. cerevisiae deletion strains, locus YNR052C, strain pop2, stronger effect = lower value",0.96 (inactive)
same,normalized growth,"S. cerevisiae deletion strains, locus YOL006C, strain TOP1, stronger effect = lower value",0.564 (inactive)
same,normalized growth,"S. cerevisiae deletion strains, locus YOL012C, strain htz1",1.21 (inactive)
same,normalized growth,"S. cerevisiae deletion strains, locus YOL147C, strain pex11, stronger effect = lower value",0.924 (active)
same,normalized growth,"S. cerevisiae deletion strains, locus YOR001W, strain rrp6, stronger effect = lower value",0.794 (active)
same,normalized growth,"S. cerevisiae deletion strains, locus YOR061W, strain CKA2, stronger effect = lower value",0.945 (inactive)
same,normalized growth,"S. cerevisiae deletion strains, locus YOR069W, strain VPS5, stronger effect = lower value",0.955 (inactive)
same,normalized growth,"S. cerevisiae deletion strains, locus YOR070C, strain gyp1, stronger effect = lower value",0.913 (active)
same,normalized growth,"S. cerevisiae deletion strains, locus YOR080W, strain dia2, stronger effect = lower value",0.919 (inactive)
same,normalized growth,"S. cerevisiae deletion strains, locus YOR083W, strain WHI5, stronger effect = lower value",0.884 (active)
same,normalized growth,"S. cerevisiae deletion strains, locus YOR106W, strain vam3, stronger effect = lower value",0.866 (active)
same,normalized growth,"S. cerevisiae deletion strains, locus YOR136W, strain idh2, stronger effect = lower value",0.961 (inactive)
same,normalized growth,"S. cerevisiae deletion strains, locus YOR144C, strain elg1, stronger effect = lower value",0.938 (inactive)
same,normalized growth,"S. cerevisiae deletion strains, locus YOR184W, strain ser1, stronger effect = lower value",0.754 (active)
same,normalized growth,"S. cerevisiae deletion strains, locus YOR231W, strain MKK1, stronger effect = lower value",0.958 (inactive)
same,normalized growth,"S. cerevisiae deletion strains, locus YOR265W, strain rbl2, stronger effect = lower value",0.891 (active)
same,normalized growth,"S. cerevisiae deletion strains, locus YOR270C, strain vph1, stronger effect = lower value",0.469 (active)
same,normalized growth,"S. cerevisiae deletion strains, locus YOR290C, strain snf2, stronger effect = lower value",0.803 (active)
same,normalized growth,"S. cerevisiae deletion strains, locus YOR316C, strain cot1, stronger effect = lower value",0.936 (inactive)
same,normalized growth,"S. cerevisiae deletion strains, locus YPL051W, strain arl3, stronger effect = lower value",0.729 (active)
same,normalized growth,"S. cerevisiae deletion strains, locus YPL055C, strain LGE1, stronger effect = lower value",0.9 (inactive)
same,normalized growth,"S. cerevisiae deletion strains, locus YPL078C, strain atp4, stronger effect = lower value",0.79 (active)
same,normalized growth,"S. cerevisiae deletion strains, locus YPL106C, strain sse1, stronger effect = lower value",0.935 (inactive)
same,normalized growth,"S. cerevisiae deletion strains, locus YPL240C, strain hsp82, stronger effect = lower value",0.901 (active)
same,normalized growth,"S. cerevisiae deletion strains, locus YPL241C, strain CIN2, stronger effect = lower value",0.972 (inactive)
same,normalized growth,"S. cerevisiae deletion strains, locus YPL256C, strain CLN2, stronger effect = lower value",0.918 (inactive)
same,normalized growth,"S. cerevisiae deletion strains, locus YPR119W, strain clb2, stronger effect = lower value",0.931 (inactive)
same,normalized growth,"S. cerevisiae deletion strains, locus YPR141C, strain kar3, stronger effect = lower value",0.905 (active)
same,normalized growth,"S. cerevisiae deletion strains, locus YPR163C, strain tif3, stronger effect = lower value",0.968 (inactive)
same,normalized growth,"S. cerevisiae deletion strains, locus YPR167C, strain met16, stronger effect = lower value",0.925 (inactive)
same,normalized growth,"S. cerevisiae deletion strains, strain wtn01, stronger effect = lower value",0.891 (active)
same,normalized growth,"S. cerevisiae strains, strain wild type, stronger effect = lower value",0.951 (inactive)
